Measured values taken from the supplement of paper PMC10127200.
Where a name gives a salt, the structure may show the parent alone.

Key:
Assay in all cases: Euclidean distance of Cell Painting phenotypic profile (signed KS, 77 features) to DMSO centroid (dimensionless distance); 5 or 10 uM (library dependent); higher = stronger phenotypic change vs DMSO (phenoactivity)
Conditions in all cases: 48 h
786-O = tested on: 786-O
Method in brief: (§1)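 Stained cells were imaged confocally at 20X with 9 fields per well, after 48 h of exposure to library compounds at 10 or 5 uM (set by library; 0.1% DMSO final). The cells were five cancer lines and a healthy fibroblast line. From the images, Harmony extracted 77 features, each expressed as a signed Kolmogorov-Smirnov statistic relative to same-plate vehicle wells. Phenoactivity is measured as Euclidean distance to the median vehicle profile, using plate-position-corrected, correlation-weighted profiles averaged across replicates at the top dose.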

A549 = tested on: A549
Method in brief: as §1

DU145 = tested on: DU145
Method in brief: as §1

FB = tested on: FB
Method in brief: as §1

HEPG2 = tested on: HEPG2
Method in brief: as §1

OVCAR4 = tested on: OVCAR4
Method in brief: as §1

CCCCc1nc2cc(/C=C/C(=O)NO)ccc2n1CCN(CC)CC [Pracinostat (SB939)]
Euclidean distance (786-O): 2.82
Euclidean distance (A549): 4.04
Euclidean distance (DU145): 3.89
Euclidean distance (FB): 4.08
Euclidean distance (HEPG2): 3.78
Euclidean distance (OVCAR4): 3.46

CC(=O)Nc1nnc(S(N)(=O)=O)s1 [Acetazolamide]
Euclidean distance (786-O): 1.03
Euclidean distance (A549): 0.669
Euclidean distance (DU145): 0.642
Euclidean distance (FB): 0.704
Euclidean distance (HEPG2): 0.604
Euclidean distance (OVCAR4): 1.08

Cc1ccc(Cl)cc1N(CC(=O)Nc1c(F)cccc1F)S(C)(=O)=O
Euclidean distance (786-O): 0.896
Euclidean distance (A549): 1.9
Euclidean distance (DU145): 0.886
Euclidean distance (FB): 0.614
Euclidean distance (HEPG2): 0.565
Euclidean distance (OVCAR4): 0.763

CC(=O)SCC(Cc1ccccc1)C(=O)NCC(=O)OCc1ccccc1 (stereo not given) [Racecadotril]
Euclidean distance (786-O): 1.61
Euclidean distance (A549): 0.894
Euclidean distance (DU145): 0.905
Euclidean distance (FB): 1.14
Euclidean distance (HEPG2): 0.452
Euclidean distance (OVCAR4): 1.68

Cc1cc(C)nc(NS(=O)(=O)c2ccc(N)cc2)n1 [Sulfamethazine Sodium Salt]
Euclidean distance (786-O): 0.877
Euclidean distance (A549): 0.792
Euclidean distance (DU145): 0.732
Euclidean distance (FB): 0.878
Euclidean distance (HEPG2): 0.494
Euclidean distance (OVCAR4): 1.38

Nc1nc2[nH]cc(CCc3ccc(C(=O)N[C@@H](CCC(=O)O)C(=O)O)cc3)c2c(=O)[nH]1 [Pemetrexed]
Euclidean distance (786-O): 1.73
Euclidean distance (A549): 2.69
Euclidean distance (DU145): 1.14
Euclidean distance (FB): 0.521
Euclidean distance (HEPG2): 1.85
Euclidean distance (OVCAR4): 3.1

CN(C)CCC[C@@]1(c2ccc(F)cc2)OCc2cc(C#N)ccc21 [Escitalopram Oxalate]
Euclidean distance (786-O): 1.58
Euclidean distance (A549): 1.12
Euclidean distance (DU145): 1.67
Euclidean distance (FB): 0.918
Euclidean distance (HEPG2): 0.791
Euclidean distance (OVCAR4): 1.43

CC(COc1ccccc1)N(CCCl)Cc1ccccc1 (stereo not given) [Phenoxybenzamine HCl]
Euclidean distance (786-O): 1.48
Euclidean distance (A549): 0.892
Euclidean distance (DU145): 1.06
Euclidean distance (FB): 0.978
Euclidean distance (HEPG2): 0.778
Euclidean distance (OVCAR4): 1.55

COc1cc(OC)c(/C=C/S(=O)(=O)Cc2ccc(OC)c(NCC(=O)O)c2)c(OC)c1
Euclidean distance (786-O): 2.84
Euclidean distance (A549): 2.83
Euclidean distance (DU145): 4.64
Euclidean distance (FB): 3.03
Euclidean distance (HEPG2): 3.6
Euclidean distance (OVCAR4): 2.72

CN1CCCN=C1/C=C/c1cccs1 [Pyrantel Pamoate]
Euclidean distance (786-O): 1.65
Euclidean distance (A549): 0.995
Euclidean distance (DU145): 0.771
Euclidean distance (FB): 1.28
Euclidean distance (HEPG2): 0.805
Euclidean distance (OVCAR4): 1.2

CCCCCCCCCCCCCCCCOc1nc2ccc(C)cc2c(=O)o1 [Cetilistat]
Euclidean distance (786-O): 1
Euclidean distance (A549): 1.33
Euclidean distance (DU145): 0.996
Euclidean distance (FB): 0.737
Euclidean distance (HEPG2): 0.864
Euclidean distance (OVCAR4): 0.764

Cc1cc(O)cc(C)c1Cl [Chloroxylenol]
Euclidean distance (786-O): 0.814
Euclidean distance (A549): 0.825
Euclidean distance (DU145): 1.13
Euclidean distance (FB): 0.9
Euclidean distance (HEPG2): 0.668
Euclidean distance (OVCAR4): 0.718

CN1C[C@@H]2C[C@H]1CN2c1cc2c(cc1F)c(=O)c(C(=O)O)cn2C1CC1 [Danofloxacin Mesylate]
Euclidean distance (786-O): 1.72
Euclidean distance (A549): 1.87
Euclidean distance (DU145): 1.14
Euclidean distance (FB): 0.963
Euclidean distance (HEPG2): 1.05
Euclidean distance (OVCAR4): 0.974

Cc1cc(C(=O)Nc2nc3cccc(Cl)c3n2[C@@H]2CCCCN(C(=O)/C=C/CN(C)C)C2)ccn1 [Nazartinib (EGF816. NVS-816)]
Euclidean distance (786-O): 1.87
Euclidean distance (A549): 1.93
Euclidean distance (DU145): 1.67
Euclidean distance (FB): 3.18
Euclidean distance (HEPG2): 2.99
Euclidean distance (OVCAR4): 1.9

CCOC(=O)c1ccc(O)cc1 [Ethylparaben]
Euclidean distance (786-O): 0.729
Euclidean distance (A549): 0.362
Euclidean distance (DU145): 0.901
Euclidean distance (FB): 0.865
Euclidean distance (HEPG2): 0.385
Euclidean distance (OVCAR4): 1.31
